Screening results as filed in PubChem BioAssay.
AmpC inh detg – inhibitors of E. coli AmpC beta-lactamase with detergent; P00811; Potency, µM (highest dose often 114 µM), for inactives: top-dose activity change, negative = inhibition, most hits filed as inhibitors; AmpC hydrolysis of nitrocefin, absorbance 480 nm, 0.01% Triton; 370,000 compounds, 0.041% hits; AID 485294;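 further: 0% = no-compound wells and -100% = no-enzyme wells; nearly all actives have a fitted effect of over 25% in size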
Target sequence (P00811 whole entry, looked up): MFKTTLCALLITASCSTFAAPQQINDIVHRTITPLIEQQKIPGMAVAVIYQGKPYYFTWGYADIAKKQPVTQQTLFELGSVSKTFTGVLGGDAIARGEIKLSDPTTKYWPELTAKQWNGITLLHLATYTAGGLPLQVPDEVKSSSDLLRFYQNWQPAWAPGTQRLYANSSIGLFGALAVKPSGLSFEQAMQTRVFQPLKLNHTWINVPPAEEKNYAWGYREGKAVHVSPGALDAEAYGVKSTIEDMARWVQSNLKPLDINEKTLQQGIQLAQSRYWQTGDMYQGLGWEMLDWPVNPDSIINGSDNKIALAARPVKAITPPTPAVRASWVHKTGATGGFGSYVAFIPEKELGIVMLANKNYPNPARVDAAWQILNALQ
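20 mM phosphate pH 7.0 + 0.01% (detergent screen) or 0.0001% Triton X-100; 5.3 nM AmpC reagent; cpd preinc 15 min RT; nitrocefin (800 uM stock) to start; A480 q20 s × 4 min; Activity was normalised to no-enzyme and no-compound control wells.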
AmpC no deterg – AmpC beta-lactamase inhibition without detergent; P00811; AmpC nitrocefin hydrolysis, absorbance 480 nm, 0.0001% Triton; Potency, µM (doses to about 57.1 µM), inactives show at the top dose activity change, negative = inhibition, actives largely listed as inhibitors; 330,000 compounds, 0.52% hits;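 further: plate controls were no compound for no effect and no enzyme for full effect; nearly all actives have a fitted effect of over 20% in size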
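20 mM phosphate pH 7.0 + 0.01% (detergent screen) or 0.0001% Triton X-100; 5.3 nM AmpC reagent; cpd preinc 15 min RT; nitrocefin (800 uM stock) to start; A480 q20 s × 4 min; Activity was normalised to no-enzyme and no-compound control wells.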
AMA1 RON2 block – AMA1-RON2 (P. falciparum) interaction inhibition | AlphaScreen AMA1-biotinylated RON2 peptide binding | Potency, µM (series often up to 58.2 µM), for the others: at the top dose activity change, negative = inhibition, usual class: inhibitors | 360,000 compounds, 0.2% hits | AID 720542;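 further: 0% = vehicle wells and -100% = peptide control; nearly all actives have a fitted effect of over 45% in size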
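AMA1 (3D7) with his tag at 25 nM final met compounds first, then biotinylated RON2 peptide at 25 nM; detection used donor plus acceptor beads, 10 µg/mL apiece, read by AlphaScreen after 30 min at room temperature.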
Pf growth 96h – inhibits malaria parasite growth, 96 h. Potency, µM (titrated, usually from 28.7 µM), for the others: at the highest dose activity change, negative = inhibition, hits mostly inhibitors. 320,000 compounds, 6.9% hits. P. falciparum luciferase reporter growth, 96 h
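Parasite growth measured via integrated firefly luciferase reporter in P. falciparum. Infected erythrocytes at 2% hematocrit, 0.05% parasitemia final were treated 96 hours at 37 C under 5% CO2, and luminescence was read.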
Pf growth 48h – inhibits P. falciparum growth in the first generation, 48 h; P. falciparum luciferase growth in erythrocytes, 48 h; Potency, µM (doses to about 28.7 µM), for inactives: at the top dose activity change, negative = inhibition, usual class: inhibitors; 310,000 compounds, 5.9% hits; AID 504832
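Read-out is firefly luciferase luminescence from an integrated reporter in P. falciparum, so falling signal marks reduced parasite growth. Infected erythrocytes were at 2% hematocrit and 0.1% parasitemia (final) in Albumax-supplemented RPMI 1640.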
HCV inhibitor – blocks hepatitis C virus. Huh7.5.1 HCVcc-Cre infection, luciferase reporter, 44 h. Potency, µM (top dose mostly 41.8 µM), inactives show at the top dose activity change, negative = inhibition, actives largely listed as inhibitors. 340,000 compounds, 3.4% hits
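HCVcc-Cre virus at an moi near 0.5 was added right after compound to cells cultured 4 h from seeding (1,000 cells/well). Luciferase activity was determined 44 h later, 15 min after substrate addition at RT.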
An asterisk follows results filed as active; u = inconclusive; x = no result shown. This is a sample that favours compounds with a hit; in the whole collection about 11% have one here. The call rests on the fitted dose curve; in most records, active means well fitted curve in the direction sought with a large enough effect; inconclusive means small, poorly fitted or top-dose-only effect, or another doubt; inactive means no such curve, though single readings can be large; an effect the other way counts as inactive or inconclusive. Unless noted, on the % scale 0 is the no-effect control and ±100 the full control effect; potency means the concentration at half of the fitted maximal effect.

SMILES | AmpC inh detg | AmpC no deterg | AMA1 RON2 block | Pf growth 96h | Pf growth 48h | HCV inhibitor
COC(=O)C1=C(c2ccc(-c3ccccc3)c(F)c2)C[C@@H]2CC[C@H]1N2C(=O)NCCOc1ccccc1Cl | -4% | 8% | -8% | u | 10µM* | 14µM*
Cc1nc2ccc(NC(=O)c3ccc(Br)o3)cc2s1 | 1% | -12% | 0% | 162% | 89% | -17%
Cc1ccc(C(c2nnnn2CS(=O)(=O)c2ccc(C)cc2)N2CCN(c3ncccn3)CC2)cc1 (stereo not drawn) | u | -20% | 7% | u | 4.1µM* | -7%
COc1ccc(-c2ncc(CN3CCC(CO)(Cc4cccc(OC)c4)CC3)cn2)cc1 | 6% | 219% | -20% | u | 10µM* | u
COC(=O)c1ccccc1S(=O)(=O)N1CCC(NC(=O)c2ccccc2)CC1 | 4% | -14% | 4% | -21% | u | -1%
CCCC(=O)Nc1sc2c(c1C#N)CC(C)(C)NC2(C)C | -5% | -21% | 0% | 2.1µM* | 11% | -5%
Cc1ccc(S(=O)(=O)N2CCOCC2)cc1NC(=O)CNc1ccccc1N1CCCC1=O | 1% | 135% | -3% | u | 9.3µM* | 12%
COc1ccc(CC2=C(O)c3ccccc3C(=O)C2=O)cc1 | 0% | -15% | -1% | 153% | -10% | 4%
COc1ccccc1C(=O)O[C@H]1[C@H](Cc2ccccc2)NS(=O)(=O)[C@H]2C[C@@H]3C=C[C@]12O3 | 5% | 2% | 10% | 5.9µM* | u | 8%
Cc1ccccc1NC(=O)c1cccc(N2C(=O)C3C4CC(C(Br)C4Br)C3C2=O)c1 (stereo not drawn) | -8% | -13% | 2% | 9.3µM* | -25% | 6%
Cc1ccc(NC(=O)NCCN2CCCCC2)cc1C | -3% | -7% | 0% | 17µM* | 2% | 18%
COc1ccc(Nc2ccc(S(=O)(=O)N3CCCCC3)cc2[N+](=O)[O-])cc1Cl | -15% | -18% | u | 13µM* | u | u
Cc1ccc(C2Nc3ccccc3-n3c(-c4ccccc4)c4c(=O)n(C)c(=O)n(C)c4c32)o1 (stereo not drawn) | 27% | x | x | x | x | x
Cc1cc(-n2c(SCC(=O)NCCC3=CCCCC3)nc3n[nH]c(C)c3c2=N)ccc1Cl | 1% | 6% | -9% | 4.7µM* | u | u
COc1ccc2c(c1)CCC1=C2NC(=S)NC1c1ccc(N(C)C)cc1 (stereo not drawn) | -4% | -43% | -29% | u | u | 11µM*
CC(C)Oc1cccc(-c2cc(C(=O)N3CCN(c4ncccn4)CC3)c3ccccc3n2)c1 | -12% | 123% | x | 9.3µM* | x | x
COC(=O)c1sc2cccc(F)c2c1S(=O)(=O)NCc1ccccc1Cl | 6% | x | x | x | x | x
COc1ccc(NC2CCCN(C(=O)c3c(C)noc3C)C2)cc1 (stereo not drawn) | -4% | -7% | 10% | 1.9µM* | u | 31%
CC(C)OC(=O)c1c(NC(=O)c2cc3nc(-c4ccccc4)cc(C(F)(F)F)n3n2)sc2c1CCCC2 | -6% | x | x | x | x | x
CN(C)c1ccc(CNc2ncnc3sccc23)cc1 | -3% | -13% | u | 31% | -9% | 1.8µM*
Cc1cc(C)c(C)c(OCCOCCN2CCN(C)CC2)c1 | 6% | 16% | -1% | u | 23% | 4µM*
CCN(CC)C(=O)/C(C#N)=C/c1cc(O)c(O)c([N+](=O)[O-])c1 | x | x | x | u | -29% | x
CN(C)S(=O)(=O)c1ccc2c(c1)nc(CCC(=O)Nc1ccc3c(c1)OCO3)n2C | -4% | -22% | -1% | u | u | -26%
COc1cccc(CNC(=O)COC(=O)c2c(C)nn(-c3ccccc3)c2Cl)c1 | -2% | 1% | 12% | u | u | 0%
